Sm TGR block = S. mansoni TGR enzyme inhibition | Potency, µM (titrated, usually from 114 µM), inactives show at the top dose activity change, negative = inhibition, usual class: inhibitors | 360,000 compounds, 3% hits | purified TGR, DTNB reduction, TNB absorbance 405 nm | Q962Y6; also: potency is read from the fitted curve at half-maximal effect; % is scaled to controls: 0 for no effect and ±100 for the full control effect; nearly all actives have a fitted effect of over 60% in size
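First, TGR (20 nM dispensed) and NADPH were mixed with compound. Second, a 15 min room-temperature incubation followed. Third, further NADPH and then DTNB were added to start the reaction. Finally, TNB absorbance was monitored kinetically.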
Pf growth 96h = inhibits malaria parasite growth, 96 h | P. falciparum luciferase reporter growth, 96 h | 320,000 compounds, 6.9% hits | Potency, µM (top dose mostly 28.7 µM), for inactives: at the top dose activity change, negative = inhibition, actives largely listed as inhibitors; also: potency is read from the fitted curve at half-maximal effect; % is scaled to controls: 0 for no effect and ±100 for the full control effect
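Infected RBCs, 2% Hct / 0.05% parasitemia final; luciferase-reporter P. falciparum; cpd 96 h, 37 C, 5% CO2; luciferase detection reagent; luminescence.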
HCMV inh = human cytomegalovirus inhibition; HFF cells, HCMV-luciferase reporter, 72 h; hits give low values; activity change, negative = inhibition, % at 57.5 µM; AID 1259415; 410,000 compounds, 4.5% hits; in the data active = activity change below about -60%; inconclusive = no clear call, values can overlap the other calls; inactive = above about -39%; also: % is scaled to controls: 0 for no effect and ±100 for the full control effect
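Human foreskin fibroblasts infected with luciferase-reporter HCMV at MOI 1 PFU/cell, compounds at two doses. Luciferase measured 72 h post infection; normalized to buffer-only basal and Salinomycin (10uM) controls.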
SARS PLP yeast = inhibitors of SARS-CoV papain-like protease in yeast; S. cerevisiae expressing SARS-CoV PLpro, growth rescue; Potency, µM (series often up to 32.9 µM), for the others: at the top dose activity, positive = growth rescue, usual class: activators; 330,000 compounds, 0.19% hits; calls by dose curve; also: potency is read from the fitted curve at half-maximal effect; 0% is about no effect; nearly all actives have a fitted effect of over 55% in size
HCV inhibitor = blocks hepatitis C virus | Potency, µM (titrated, usually from 41.8 µM), without a hit: at the top dose activity change, negative = inhibition, hits mostly inhibitors | Huh7.5.1 HCVcc-Cre infection, luciferase reporter, 44 h | 340,000 compounds, 3.4% hits | AID 651820; also: potency is read from the fitted curve at half-maximal effect; % is scaled to controls: 0 for no effect and ±100 for the full control effect
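Cells (1,000/well) were plated 4 h before compound, then infected with HCVcc-Cre virus (~0.5 moi). After 44 h further culture, infection was read as luciferase luminescence following a 15 min substrate incubation at room temperature.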
Pf growth 48h = inhibits P. falciparum growth in the first generation, 48 h; P. falciparum luciferase growth in erythrocytes, 48 h; Potency, µM (highest dose often 28.7 µM), inactives show at the top dose activity change, negative = inhibition, actives largely listed as inhibitors; 310,000 compounds, 5.9% hits; AID 504832; also: potency is read from the fitted curve at half-maximal effect; % is scaled to controls: 0 for no effect and ±100 for the full control effect
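A one-generation exposure of luciferase-tagged malaria parasites in RPMI 1640/Albumax erythrocyte culture, 37 C and 5% CO2. Inhibition is inferred from decreased luminescence after adding detection reagent.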
Starred values were filed as active, the others as inactive; ! = repeats disagree; [ ] = dose if it differs, or a comment. Hits are enriched below; roughly 15% of the tested compounds scored in any of these assays. Unless noted, calls follow the shape of the dose curve; as a rule, active = well fitted curve in the direction sought with a large enough effect; inconclusive = small, poorly fitted or top-dose-only effect, or another doubt; inactive = no such curve, though single readings can be large; an effect the other way counts as inactive or inconclusive.

Results for O=C1[C@H]2[C@@H](c3ccc(F)cc3)N3C(=O)N(c4cccc(Cl)c4)C(=O)[C@@]3(Cc3ccc(Cl)cc3)[C@H]2C(=O)N1C1CCCCC1 ?
Sm TGR block: -29%; Pf growth 96h: 5.2µM*; HCMV inh: 30; SARS PLP yeast: 8%; HCV inhibitor: 18%; Pf growth 48h: 4.7µM*

Results for O=C(Cn1ncc2c(Cl)cccc21)NCc1cccc(Br)c1 ?
Sm TGR block: 11%; HCMV inh: -3

Results for COc1ccc(NC(=O)c2ccc(NC(=O)C3CC3)cc2)cc1 ?
Sm TGR block: -10%; Pf growth 96h: -2%; HCMV inh: inconclusive; SARS PLP yeast: -2%; HCV inhibitor: inconclusive; Pf growth 48h: -15%

How did COc1ccc(N(C(=O)CNC(=O)c2cccs2)C(C(=O)NC2CCCC2)c2ccncc2)cc1 (stereo unspecified) do in these assays?
Sm TGR block: -15%; Pf growth 96h: 13µM*; HCMV inh: 5; SARS PLP yeast: 6%; HCV inhibitor: 17%; Pf growth 48h: -5%

Results for Cc1cc(N2CCN(S(=O)(=O)c3ccc(Cl)c(Cl)c3)CC2)c2ccccc2n1 ?
Pf growth 96h: 1%; HCMV inh: inconclusive; SARS PLP yeast: -1%; HCV inhibitor: 11µM*; Pf growth 48h: 12µM*

Results for CCCCn1c(N)c(N(CC(C)C)C(=O)CSc2ccccc2C)c(=O)[nH]c1=O ?
Sm TGR block: 0%; Pf growth 96h: inconclusive; HCMV inh: 1; SARS PLP yeast: 0%; HCV inhibitor: 1%; Pf growth 48h: 2%

How did COC(=O)c1cc(C(=O)c2ccc(Cl)cc2Cl)cn1C do in these assays?
Sm TGR block: 24%; Pf growth 96h: 5.2µM*; HCMV inh: 16; SARS PLP yeast: -9%; HCV inhibitor: -7%; Pf growth 48h: 4.7µM*

How did COc1ccc(NC(=O)CN(C)C(=O)c2cc(CN3C(=O)c4ccccc4C3=O)ccc2OC)cc1 do in these assays?
Sm TGR block: 6%; Pf growth 96h: -7%; HCMV inh: -19; SARS PLP yeast: 0%; HCV inhibitor: 0%[8.37 µM]; Pf growth 48h: -8%

Results for CCOc1ccc(S(=O)(=O)Nc2cccc(C(=O)NCC3CCCO3)c2)cc1 (stereo unspecified) ?
Sm TGR block: -1%; Pf growth 96h: 1%; HCMV inh: -28; SARS PLP yeast: -2%; HCV inhibitor: inconclusive; Pf growth 48h: -6%

What do the screens show for `COc1ccc(NC(=O)NC23CC4(C)CC(C)(CC(C)(C4)C2)C3)cc1OC`?
Sm TGR block: 6%; Pf growth 96h: inconclusive; HCMV inh: inconclusive; SARS PLP yeast: -18%; HCV inhibitor: inconclusive; Pf growth 48h: 2.6µM*

What do the screens show for `O=C(NC(=S)Nc1ccccc1)c1cccs1`?
Sm TGR block: 7.9µM*; Pf growth 96h: -4%; HCMV inh: -2; SARS PLP yeast: -3%; HCV inhibitor: 1%; Pf growth 48h: 7%

Results for COc1cc(Nc2cc3c(cn2)nc(Cc2ccccc2)n3C)cc(OC)c1OC ?
HCMV inh: 31

What do the screens show for `CC(C)Sc1ncc(Cl)c(C(=O)Nc2ccc(S(=O)(=O)N(C)c3ccccc3)cc2)n1`?
Sm TGR block: -10%; HCMV inh: -6

How did CCCCCCOc1ccc(C(=N)N(CCCC)CCCC)c2ccccc12 do in these assays?
Pf growth 96h: 8.5µM*; Pf growth 48h: 12µM*

Results for CC(C)Nc1nnc(SCC(=O)c2c(N)n(Cc3ccccc3)c(=O)n(C)c2=O)s1 ?
Sm TGR block: 1%; Pf growth 96h: 9.3µM*; HCMV inh: -34; SARS PLP yeast: 3%; HCV inhibitor: -1%; Pf growth 48h: inconclusive

Results for CC(C)NC(=O)c1ccc(CN2CCc3ccccc3C2)cc1 ?
Sm TGR block: 9%; Pf growth 96h: inconclusive; HCMV inh: -4; SARS PLP yeast: -1%; HCV inhibitor: 5%; Pf growth 48h: 103%

How did CC(=O)NNc1cc(C)nc(N)n1 do in these assays?
Sm TGR block: 12%; Pf growth 96h: 48%; HCMV inh: 6; SARS PLP yeast: 1%; HCV inhibitor: 5%; Pf growth 48h: 10%

How did O=C(CC12CC3CC(CC(C3)C1)C2)NCc1ccncc1 do in these assays?
Sm TGR block: -2%; Pf growth 96h: -7%; HCMV inh: 14; SARS PLP yeast: -14%

Results for O=c1c2ccccc2sc2nc(C3CCCCC3)n(Cc3ccco3)c(=O)c12 ?
Sm TGR block: 10µM*; Pf growth 96h: 6.6µM*; HCMV inh: -28; SARS PLP yeast: -4%; HCV inhibitor: -5%; Pf growth 48h: 1.7µM*

Results for CSc1ccc2c(c1)C(N1CCN(C)CC1)Cc1ccc(F)cc1S2 (stereo unspecified) ?
HCMV inh: -10; HCV inhibitor: inconclusive

Results for OC[C@@H]1CN(Cc2ccc(Cl)cc2)C[C@H](n2cnc3c(Nc4ccccc4)ncnc32)O1 ?
HCMV inh: -29

Results for Cc1ccc(C)c(NC(=O)C(OC(=O)c2cnc(C)cn2)c2ccccc2)c1 (stereo unspecified) ?
Sm TGR block: -1%; Pf growth 96h: 19%; HCMV inh: -12; SARS PLP yeast: -1%; HCV inhibitor: 13%; Pf growth 48h: 12%

How did CC(C)(C)c1ccccc1NC(=O)NC1CCN(Cc2c(F)cccc2Cl)CC1 do in these assays?
Sm TGR block: 9%; Pf growth 96h: inconclusive; HCMV inh: inconclusive; SARS PLP yeast: 1%; HCV inhibitor: 10%; Pf growth 48h: 7.4µM*

Results for O=C(Nc1ccccc1Br)c1ccccc1-c1ccccc1 ?
Sm TGR block: -3%; Pf growth 96h: 7.4µM*; HCMV inh: -36; SARS PLP yeast: 15%; HCV inhibitor: inconclusive; Pf growth 48h: 2%

What do the screens show for `Cc1c(C(=O)C(=O)NCCC2=CCCCC2)c2ccccc2n1C`?
Sm TGR block: -1%; Pf growth 96h: 4%; HCMV inh: -62*; SARS PLP yeast: 5%; HCV inhibitor: 18%; Pf growth 48h: inconclusive

What do the screens show for `COc1ccc(C)cc1-n1nnnc1SCC(=O)NC1CCS(=O)(=O)C1` (stereo unspecified)?
Sm TGR block: 0%; Pf growth 96h: -30%; HCMV inh: inconclusive; SARS PLP yeast: 4%; HCV inhibitor: 4%; Pf growth 48h: inconclusive

What do the screens show for `Cc1c(Cl)cccc1NS(=O)(=O)c1ccc(NS(=O)(=O)c2ccc3c(c2)OCCO3)cc1`?
Sm TGR block: 10%; HCMV inh: -106*

Results for Cc1ccc(NC(=O)COC(=O)CCc2c[nH]c(=O)[nH]2)cc1 ?
Sm TGR block: 32µM*; HCMV inh: 41; SARS PLP yeast: 7%; HCV inhibitor: 12%; Pf growth 48h: 6%

What do the screens show for `O=C1CSC(=S)N1/N=C/c1cc(Br)ccc1O`?
Sm TGR block: 7.9µM*; Pf growth 96h: -4%; SARS PLP yeast: -6%; Pf growth 48h: -7%

Screens from PubChem.
